Eight molecules from PubChem BioAssay can be followed below.

Where “and” joins values, the source holds several entries; their conditions need not be identical. Equal entries are not always repeated. A number with no mark means an inactive call. The rule behind the calls is not given here.

This experiment concerns Aerobactin synthetase IucA (Klebsiella pneumoniae, hypervirulent). Kind of experiment: biochemical IucA inhibition screen of LOPAC library by absorbance (AID 1346212).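 Note: 100% = no compound wells and 0% = no enzyme wells.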 The settings on record: IucA enzyme assay, absorbance (OD) readout; stronger effect = lower value;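 tested at 8 µM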.
Take `NC(=S)NCCCC(N)C(=O)O` (stereo not drawn): the remaining activity is 102%.

`Nc1nc2[nH]c(=O)cnc2c(=O)[nH]1`: the remaining activity is 89%.

Take `Nc1ccn([C@@H]2O[C@H](CO)[C@@H](O)[C@@H]2O)c(=O)n1`: the remaining activity was 119%.

Turning to `CC(C)NC[C@H](O)c1ccc(O)c(O)c1`, the remaining activity was 108% and 104%.

As for `NC[C@@H]1O[C@H](O[C@H]2[C@@H](O)[C@H](O[C@@H]3[C@@H](O)[C@H](N)C[C@H](N)[C@H]3O[C@H]3O[C@H](CO)[C@@H](O)[C@H](O)[C@H]3N)O[C@@H]2CO)[C@H](N)[C@@H](O)[C@@H]1O`, the remaining activity was 104%.

As for `Nc1nc(Cl)nc2c1ncn2[C@@H]1O[C@H](COP(=O)(O)OP(=O)(O)OP(=O)(O)O)[C@H](O)C1O` (stereo partly drawn), the remaining activity is 104%.

With `CSc1nc(N)c2ncn([C@@H]3O[C@H](COP(=O)(O)OP(=O)(O)OP(=O)(O)O)[C@H](O)C3O)c2n1` (stereo partly drawn), the remaining activity was 109%.

Turning to `CC(C)NC[C@H](O)COc1cccc2[nH]ccc12`, the remaining activity is 116%.

For orientation: remaining activity means the signal under treatment as a percentage of the control signal.
